Results reported in PubChem BioAssay AID493170 (National Center for Advancing Translational Sciences (NCATS), 2011).
Inconclusive results are not listed. Calls of active or inactive are those of the source. The call rests on the fitted dose curve; in most records, active means well fitted inhibition curve with a large enough effect; inconclusive means small, poorly fitted or top-dose-only effect, or effect the other way; inactive means flat fitted curve, though single readings scatter.

molecular target: Ubiquitin carboxyl-terminal hydrolase 2 (Homo sapiens) (UniProt O75604); test: Ub-rhodamine 110 based assay for inhibitors Ubiquitin-specific Protease USP2a; settings: USP2a Ub-rhodamine110 cleavage, fluorescence; series mostly up to 38.3 µM; further: nearly all actives have a fitted effect of over 50% in size
Sequence (O75604 whole entry, looked up): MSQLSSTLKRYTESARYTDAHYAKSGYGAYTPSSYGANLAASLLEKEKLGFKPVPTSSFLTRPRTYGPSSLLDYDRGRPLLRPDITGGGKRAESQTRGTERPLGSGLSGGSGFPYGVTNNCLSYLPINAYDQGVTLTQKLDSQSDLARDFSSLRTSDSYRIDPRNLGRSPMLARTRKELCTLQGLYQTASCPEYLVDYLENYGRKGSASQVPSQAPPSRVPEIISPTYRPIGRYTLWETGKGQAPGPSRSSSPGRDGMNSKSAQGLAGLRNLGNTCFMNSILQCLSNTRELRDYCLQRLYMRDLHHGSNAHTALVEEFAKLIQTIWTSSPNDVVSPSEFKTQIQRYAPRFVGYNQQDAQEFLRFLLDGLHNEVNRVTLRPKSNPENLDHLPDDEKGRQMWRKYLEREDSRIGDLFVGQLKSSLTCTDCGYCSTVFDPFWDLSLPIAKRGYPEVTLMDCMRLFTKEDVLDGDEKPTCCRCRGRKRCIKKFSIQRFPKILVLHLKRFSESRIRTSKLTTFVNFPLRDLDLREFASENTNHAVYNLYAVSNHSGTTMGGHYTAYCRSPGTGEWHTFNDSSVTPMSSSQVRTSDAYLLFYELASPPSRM
Procedure, shortened: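 Kinetic fluorescence (485/531 nm) read each minute over 7 min after adding Ub-Rhod110 (150 nM final) to USP2a (5 nM final). The enzyme had 30 min RT exposure to compounds beforehand in Tris pH 8.0 buffer with CaCl2, CHAPS and beta-ME.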
Potency means the concentration at half of the fitted maximal effect.

Potency, inactive:
Cc1ccccc1C(=O)Nc1ccc2nc3n(c(=O)c2c1)CCC3, COc1cccc(N2CCN(C(=O)CN(C)S(=O)(=O)c3ccc4c(c3)CCC(=O)N4)CC2)c1, CCCCC(OC(=O)c1cc2occc2n1C)C(=O)NCC1CCCO1 (stereo not given), CCOc1ccc(Cn2nnc(C(=O)NCc3ccccc3)c2N)cc1, CN(C)c1ccc(-c2ccccc2)nn1, CSCCC(NC(=O)c1cc(C(C)(C)C)oc1C)C(=O)O (stereo not given), CCCCn1c(SCC(=O)N2CCC(C)CC2)nc2cc(S(N)(=O)=O)ccc21, Cc1cc(N2CCOCC2)nc(SCC(=O)c2ccc(Cl)cc2)n1, COc1ccc(-c2[nH]ncc2/C=C(/C#N)C(=O)NC2CCCCC2)cc1, O=[N+]([O-])/C(C(Cl)=C(Cl)Cl)=C(\Sc1ccccc1)N1CCCCC1, O=C(NN=Cc1ccc(N2CCOCC2)s1)c1ccc([N+](=O)[O-])cc1, Cc1ccc(NC(=O)CCC(=O)OC(C)C(=O)c2ccccc2)cc1 (stereo not given), COc1cccc(/C=N/n2c(SC)nnc2-c2ccccc2)c1O, CS(=O)(=O)c1nc(-c2ccc(Br)cc2)cc(-c2ccccc2)c1C#N, Cc1ccc(-c2c(C#N)c(N)nc3c2CCCCC3)o1, CC(C)(C)c1cc(Br)ccc1OCC(=O)Nc1ncn[nH]1, CC(=O)c1ccc(Nc2ncnc3c2oc2ccccc23)cc1, CC(C)c1ccc(CCNC(=O)c2ccc([N+](=O)[O-])cc2)cc1, COC(=O)c1cc2sc(Cl)cc2n1Cc1nc(-c2ccccc2)oc1C, Cc1nc(N(C)C)c2sc(=S)n(C)c2n1, Cc1cc(NC(=O)c2cccc(S(=O)(=O)N(C)C)c2)n(-c2ccccn2)n1, CCOc1ccccc1C(=O)N[C@H](C(=O)Nc1ccc(OC)c(S(=O)(=O)N2CCOCC2)c1)C(C)C, O=C(N/N=C/C=C/c1ccccc1)c1ccncc1, CCCOc1ccc(N2C(=O)CC(NCCc3ccc(S(N)(=O)=O)cc3)C2=O)cc1 (stereo not given), O=C(/C=N/O)NCc1cccnc1, O=C(c1ccccc1N(Cc1ccccc1)S(=O)(=O)c1ccccc1)N1CCOCC1, O=C(Nc1ccc(N2CCCC2)cc1)C(c1ccccc1)c1ccccc1, Cc1ccc(-c2ccc(CCC(=O)O)n2NC(=O)c2cccs2)cc1, O=C(COc1ccccc1)NCCSc1ccccc1, O=C(c1cccc(F)c1)N1CCN(S(=O)(=O)c2ccccc2)CC1, Cc1cc(NC(=O)CN2C(=O)NC3(CCCCC3C)C2=O)no1 (stereo not given)

Potency, active:
CN(CC(=O)Nc1cccc2ccccc12)C(=O)c1ccc(NC(=O)CC#N)cc1 11.2 µM, N#Cc1c(SCC(=O)Nc2nc3ccccc3s2)sc2c(O)cc(=O)[nH]c12 8.91 µM, O=C(/C=C/c1ccc(O)c(O)c1)c1ccc(S(=O)(=O)N2CCCCCC2)cc1 3.98 µM, CCN(CC)S(=O)(=O)c1ccc(-c2nnc(SCC(=O)Nc3ccc4c(c3)OCO4)o2)cc1 10 µM, O=C(/C=C/c1ccc(Cl)c([N+](=O)[O-])c1)Nc1ccc(N2CCCC2)cc1 12.6 µM, O=[N+]([O-])c1ccc2nc(C(O)C(O)c3nc4ccc([N+](=O)[O-])cc4[nH]3)[nH]c2c1 (stereo not given) 11.2 µM, O=C(CSc1nnc(SCc2ccccc2)s1)N/N=C/C=C/c1ccco1 6.31 µM, O=C(N/N=C/c1ccc(F)cc1)c1cc(-c2ccco2)nc2ccccc12 2 µM, O=C(C[n+]1ccc(C(=O)N/N=C/c2ccc(OCc3ccccc3)cc2)cc1)c1ccccc1 8.91 µM
